ALDH1A1 block = blocks purified human ALDH1A1 activity. P00352. Purified ALDH1A1, NADH fluorescence, propionaldehyde substrate. Potency, µM (series often up to 75.3 µM), inactives show at the top dose activity, negative = inhibition, actives largely listed as inhibitors. actives 7.3% (n = 220,000). AID 1030;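 note: potency is the fitted concentration of half-maximal effect; plate controls were no enzyme wells and a reference inhibitor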
PNC assembly inh = blocks assembly of the perinucleolar compartment; PC3M PTB-GFP, PNC prevalence imaging, 16 h; active compounds read low; activity change (PNC), negative = inhibition, % at 10 µM; AID 2417; actives 3.1% (n = 140,000);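 active = readout at or below -70, meaning at least 70% loss of cells showing the perinucleolar compartment, a nuclear body marking cancer cells; inconclusive = readout between -30 and a set limit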;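 note: plate controls were DMSO wells for no effect and camptothecin positive control wells for full effect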
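Compounds are pinned in duplicate onto adhered PC3M cells stably expressing GFP-tagged PTB and incubated 16 h at 37 C. Cells are then fixed, nuclei stained with Hoechst, and PNC-positive cells counted.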
Lamin A splicing = LMNA splicing modulation; HeLa LMNA splicing GFP/RFP minigene ratio, 48 h; Potency, µM (top dose mostly 46.1 µM), inactives show top-dose ratio change, negative = inhibition, usual class: inhibitors; actives 0.01% (n = 200,000); active = well fitted inhibition curve with a large enough effect in the signal ratio, with a control signal flat, not every such curve was filed as active; inconclusive = small, poorly fitted or top-dose-only effect, or effect the other way, or a change in a side signal; the % refers to the signal ratio; note: potency is the fitted concentration of half-maximal effect
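Read-out is the ratio of GFP to DsRed2 object intensity, acquired by 488 nm laser-scanning cytometry on HeLa lamin A-EGFP minigene reporter cells. Compound incubation 48 hrs at 37 °C in Opti-MEM with 2% FBS; DMSO 0.5% final.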
HPGD block = blocks human HPGD enzyme activity; AID 894; purified HPGD, NADH fluorescence kinetic, PGE2 substrate; Potency, µM, for the others: at the highest dose activity change, negative = inhibition, hits mostly inhibitors; actives 4.3% (n = 150,000); note: potency is the fitted concentration of half-maximal effect
Target sequence (P15428 whole entry, looked up): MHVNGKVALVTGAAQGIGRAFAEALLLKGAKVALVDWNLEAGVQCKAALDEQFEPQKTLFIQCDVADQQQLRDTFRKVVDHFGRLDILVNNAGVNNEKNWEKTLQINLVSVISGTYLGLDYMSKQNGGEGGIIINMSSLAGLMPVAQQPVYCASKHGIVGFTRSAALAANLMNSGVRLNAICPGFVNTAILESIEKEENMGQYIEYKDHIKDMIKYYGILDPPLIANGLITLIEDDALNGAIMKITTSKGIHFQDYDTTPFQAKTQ
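NADH formation kinetics: reaction with 30 uM PGE2 and 1 mM NAD+ (final), 20 nM enzyme, Tris-HCl pH 8 with Tween 20, after 15 min compound preincubation at room temperature. Fluorescence change, last versus first of five reads.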
ALOX12 inhib = blocks human 12-lipoxygenase activity. Potency, µM (highest dose often 57.1 µM), without a hit: top-dose activity change, negative = inhibition, actives largely listed as inhibitors. actives 0.12% (n = 150,000). purified 12-hLO, xylenol orange hydroperoxide absorbance; active = well fitted inhibition curve with a large enough effect; inconclusive = small, poorly fitted or top-dose-only effect; note: potency is the fitted concentration of half-maximal effect; nearly all actives have a fitted effect of over 55% in size
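Lipoxygenase turnover measured by absorbance at 573 and 405 nm after Fe-XO development. Human 12hLO 150 nM, arachidonate 40 uM, pH 7.0 Hepes buffer with detergent; 15 min compound preincubation, 30 min reaction.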
* = called active by the depositor; ? = inconclusive; nt = no result shown; ! = not confirmed by another sample; [ ] = remark or other dose. Shown are actives, neighbours in structure and some others; about 10% of the full set was active somewhere. Unless noted, calls come from the whole dose curve; as a rule, active = well fitted inhibition curve with a large enough effect (not every such curve was filed as active); inconclusive = small, poorly fitted or top-dose-only effect, or another doubt; inactive = no such curve, though single readings can be large or run the other way. Unless noted, % is set by controls: 0 for no effect and ±100 for the full control effect.

SMILES	ALDH1A1 block	PNC assembly inh	Lamin A splicing	HPGD block	ALOX12 inhib
COc1ccc(NC(=O)c2cn(CCC#N)nc2-c2cccs2)cc1	10%	8	-16%	5%	-1%
O=C(c1ccc(Cl)c([N+](=O)[O-])c1)N1CCN(Cc2ccc3c(c2)OCO3)CC1	19µM*	nt	12%[46 µM]	nt	nt
CCOC(=O)N1CCN(C(=O)CSc2nc3c(cnn3-c3ccccc3)c(=O)[nH]2)CC1	11µM*	-1	10%	-27%	4%
O=C1c2ccccc2C(=O)N1CCCCN(C(=O)c1cc2ccccc2oc1=O)c1ccc(Cl)cc1	7.9µM*	28	-8%	-11%	-2%
O=C(O)c1ccc(CSc2nc3ccc(N4C(=O)C5C6C=CC(C6)C5C4=O)cc3s2)cc1 (stereo unspecified)	28µM*	27	12%	16µM*	-1%
S=c1[nH]nc(C2CC2c2ccc(Cl)cc2)n1-c1ccc(Cl)cc1 (stereo unspecified)	0%	-16	-3%	5µM*	-29%
CCOC(=O)c1cc(S(=O)(=O)Nc2ccccc2OCC)[nH]n1	nt	nt	-17%[46 µM]	nt	nt
c1coc(-c2nc3n(n2)C2(CCCCC2)[C@@H]2CCCC[C@@H]2N3)c1	nt	nt	18%[46 µM]	nt	nt
COCCNC(=O)c1ccc2c(=O)n(CCCN3CCCC3=O)c(=S)[nH]c2c1	?	nt	7%[46 µM]	nt	nt
O=C(Oc1ccccc1)c1ccc2nsnc2c1	4µM*	5	-3%	-5%	-2%
COc1cccc(-c2ccc3ncnc(N4CCNCC4)c3c2)c1	-4%	nt	-6%	nt	nt
COC(=O)c1ccc(C(=O)Nc2ccc3nc(-c4cccnc4)[nH]c3c2)cc1	11%	-83*	-9%	-9%	7%
O=C(CCn1cccc1)NCc1ccc2c(c1)OCO2	-2%	5	-10%	20µM*	-4%
Cc1cc(C)c(C#N)c(SCC2COc3ccccc3O2)n1 (stereo unspecified)	?	-24	?	14µM*	-15%
N[C@@H](Cc1cccc([N+](=O)[O-])c1)C(=O)O	-9%[13.5 µM]	nt	nt	-6%	3%[11.4 µM]
CC1=C(C(N)=O)N2C(=O)[C@@H](NC(=O)Cc3ccccc3)C2SC1 (stereo partly specified)	?	nt	nt	-10%	nt
Cc1ccc(-n2ncc3c(=O)[nH]c(SCC(=O)N4CCC(C)CC4)nc32)cc1C	6%	3	-5%	-14%	1%
O=C(c1cccc(F)c1)N1CCC2(CC1)CN(c1ncccn1)C2	?	nt	nt	?	0%
CCOc1ccccc1NC(=O)c1nc2nc(C)cc(C(F)F)n2n1	nt	nt	3%[46 µM]	nt	nt
Cc1cc(C(=O)COC(=O)Cc2n[nH]c(=O)c3ccccc23)c(C)n1-c1cccc(C(F)(F)F)c1	7.9µM*	-18	?	-24%	-4%
CCOC(=O)C1=NN(C(=O)c2ccccc2)C(O)(c2ccc(C)cc2)C1 (stereo unspecified)	-8%	-95*	8%	-5%	-6%
CCOC(=O)c1c(NC(=O)Cc2cccs2)sc(C(=O)N2CCCCC2)c1C	2.5µM*	22	7%	7.1µM*	-13%
O=C(CCC(=O)N1CC2CCCN2c2ccccc21)NCc1ccc(F)cc1 (stereo unspecified)	nt	nt	6%[46 µM]	nt	nt
CCc1ccc(NC(=O)Cn2cc(S(=O)(=O)N3CCCC3)c(S(=O)(=O)N3CCCC3)c2)cc1	nt	nt	21%[46 µM]	nt	nt
Cc1[nH][nH]c(=O)c1C(c1ccc(-c2ccc(Cl)c(C(=O)O)c2)o1)c1c(C)[nH][nH]c1=O	10µM*	nt	29%[46 µM]	nt	nt
SMILES	ALDH1A1 block	PNC assembly inh	Lamin A splicing	HPGD block	ALOX12 inhib
Cc1ccc(/C([O-])=C(/C(=S)NCc2ccccc2)[n+]2cccc(CO)c2)cc1[N+](=O)[O-]	8.9µM*	nt	?	nt	nt
CCOC(=O)c1ccc(N=CC2=C(O)CC(C)(C)CC2=O)cc1	?	19	-1%	?	-7%
O=C(N/N=C/c1ccc(N2CCCC2)c([N+](=O)[O-])c1)c1cccnc1	0.28µM*	nt	nt	nt	nt
O=C(c1ccc2c(c1)OCO2)N1CCN=C1SCc1ccccc1	11µM*	30	?	?	-1%
CN1CCN(Cc2nc3cccc4c3c([n+]2[O-])-c2ccccc2-4)CC1	-3%[13.5 µM]	nt	nt	-9%	0%[11.4 µM]
C[C@@H]1C[C@H](C)CN(S(=O)(=O)c2cc(Cl)c(Oc3ccc([N+](=O)[O-])cc3Cl)c(Cl)c2)C1	-6%[13.5 µM]	nt	nt	-1%	3%[11.4 µM]
CCCCCc1nnc(NC(=O)Cn2cnc3ccccc3c2=O)s1	1%	-111*	-12%	-5%	-1%
CC(C)CO/N=C1/C[C@@H](O)[C@@H](O)[C@@H]2[C@@H]3C(=O)N(C4CCCCC4)C(=O)[C@H]3CC[C@H]12	-2%[13.5 µM]	nt	nt	nt	nt
CCCCCCCCCCCCCCCCCC(=O)O[C@H](CC(=O)O)C[N+](C)(C)C	nt	nt	nt	nt	-3%
Cc1ccc(-n2c(C)cc(C(=O)COC(=O)c3ccc[nH]c3=O)c2C)cc1	14%	-82*	-10%	-5%	-2%
CCCn1c(SCC(=O)OCc2ccccc2)nc2c1c(=O)n(C)c(=O)n2C	22µM*	6	17%	-6%	-2%
CCCS(=O)(=O)N1CCCC(C(=O)NC2CCCC(C)C2C)C1 (stereo unspecified)	-4%	-82*	-10%	-6%	5%
COc1ccc(-c2nc(-c3ccccc3)[nH]c(=O)c2C#N)cc1	-1%	-20	-8%	20µM*	-3%
Cc1c(-c2ccccc2)nc2ccccc2c1C(=O)O	-10%	50	3%	2%	-7%
CC1(C)CC(=O)C(C=NCCN2CCN(C(=O)NC34CC5CC(CC(C5)C3)C4)CC2)=C(O)C1	16µM*	-10	-4%	-9%	-3%
CSCCC(NC(=O)c1ccccc1)C(=O)OCC(=O)c1ccc[nH]1 (stereo unspecified)	2%	9	4%	-3%	2%
CC(C)c1ccc(NC(=O)C2CCCN(S(=O)(=O)c3ccc4[nH]c(=O)oc4c3)C2)cc1 (stereo unspecified)	nt	nt	3%[46 µM]	nt	nt
CN1CCN(/C=N/c2sc3c(c2C#N)CCCCC3)CC1	10µM*	16	-13%	-16%	-1%
O=[N+]([O-])c1nn(-c2ccc3c(c2)OCCO3)n(O)c1=NC1CCCC1	?	?	-1%	-16%	2%
CCOc1ccccc1C(=O)N(Cc1cc(OC)c(OC)c(OC)c1)c1ccccn1	nt	nt	9%[46 µM]	nt	nt
CC=C1C2C=C(C)CC1(N)c1ccc(=O)[nH]c1C2 (stereo unspecified)	-2%	nt	nt	nt	nt
c1cncc(CNc2ncncc2-c2ccc3c(c2)OCO3)c1	?	nt	5%	?	1%

Screening results: PubChem, National Center for Advancing Translational Sciences (NCATS)
